{"source": "PubChem BioAssay (NCI)", "key": {"[1]": {"experiment": "NCI Yeast Anticancer Drug Screen. Data for the rad52 strain (AID 147);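 also: 0% = growth of vehicle-treated control cultures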", "settings": "S. cerevisiae rad52 mutant growth inhibition, stronger effect = higher value", "summary_of_the_method": "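Growth of repair-deficient yeast cells was compared between compound-treated and vehicle-treated cultures to give percent inhibition.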"}, "[2]": {"experiment": "NCI Yeast Anticancer Drug Screen. Data for the wt1 strain (AID 149);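 also: 0% = growth of vehicle-treated wt1 cultures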", "settings": "S. cerevisiae wt1 strain (SPY 50644) growth inhibition, stronger effect = higher value", "summary_of_the_method": "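Growth inhibition read against vehicle controls after compound exposure of the wt1 yeast strain.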"}, "[3]": {"experiment": "NCI Yeast Anticancer Drug Screen. Data for the rad50EPP+ strain (AID 151);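 also: 0% = growth of vehicle-treated control cultures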", "settings": "S. cerevisiae rad50 mutant strain, stronger effect = higher value", "summary_of_the_method": "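Measured: growth inhibition of rad50EPP+ yeast. Reference: vehicle-treated controls. Screen uses strains with defined genetic alterations in DNA damage repair or cell cycle control.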"}, "[4]": {"experiment": "NCI Yeast Anticancer Drug Screen. Data for the mgt1 strain (AID 153)", "settings": "S. cerevisiae mgt1 mutant growth inhibition, stronger effect = higher value", "summary_of_the_method": "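Compounds were applied to mgt1 mutant yeast, and growth was then compared against vehicle-treated control cultures to give percent inhibition.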"}, "[5]": {"experiment": "NCI Yeast Anticancer Drug Screen. Data for the rad50 strain (AID 155);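 also: 0% = growth of vehicle-only cultures of the same strain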", "settings": "S. cerevisiae rad50 strain growth inhibition, stronger effect = higher value", "summary_of_the_method": "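Readout: growth inhibition relative to vehicle-treated cultures. Compound exposure was carried out in a genetically defined yeast strain deficient in DNA damage repair.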"}, "[6]": {"experiment": "NCI Yeast Anticancer Drug Screen. Data for the mec2-1 strain (AID 157)", "settings": "S. cerevisiae mec2-1 strain, stronger effect = higher value", "summary_of_the_method": "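Compounds were applied to mec2-1 yeast cells. Their growth was then compared with that of vehicle-treated cultures to give growth inhibition.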"}, "[7]": {"experiment": "NCI Yeast Anticancer Drug Screen. Data for the rad14 strain (AID 159);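 also: 0% = growth of vehicle-treated control cultures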", "settings": "S. cerevisiae rad14 strain growth inhibition, stronger effect = higher value", "summary_of_the_method": "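Growth inhibition vs vehicle controls; genetically altered yeast strain (DNA damage repair defect) treated with test compounds.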"}, "[8]": {"experiment": "NCI Yeast Anticancer Drug Screen. Data for the sgs1 mgt1 strain (AID 161);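 also: 0% = growth of cultures given vehicle only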", "settings": "S. cerevisiae sgs1 mgt1 strain, stronger effect = higher value", "summary_of_the_method": "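Growth of a repair-deficient yeast mutant was monitored after compound treatment and expressed as inhibition relative to vehicle-treated cultures.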"}, "[9]": {"experiment": "NCI Yeast Anticancer Drug Screen. Data for the CLN2oe strain (AID 163);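 also: 0% = growth of vehicle-only control cultures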", "settings": "S. cerevisiae CLN2oe strain, stronger effect = higher value", "summary_of_the_method": "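Cells of an engineered yeast line with disturbed cell-cycle regulation are treated with compound. Inhibition of growth is then calculated relative to the vehicle-treated reference.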"}, "[10]": {"experiment": "NCI Yeast Anticancer Drug Screen. Data for the cln2 rad14 strain (AID 165);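 also: 0% = growth equal to vehicle treated cultures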", "settings": "S. cerevisiae cln2 rad14 strain, stronger effect = higher value", "summary_of_the_method": "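Strain: cln2 rad14 yeast, altered in cell cycle control and DNA damage repair. Read-out: growth inhibition vs vehicle.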"}, "[11]": {"experiment": "NCI Yeast Anticancer Drug Screen. Data for the bub3 strain (AID 167)", "settings": "S. cerevisiae bub3 mutant strain, stronger effect = higher value", "summary_of_the_method": "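Readout: yeast growth inhibition, expressed relative to vehicle-only wells. The test organism is a mutant strain from a panel with lesions in DNA repair or checkpoint genes.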"}, "[12]": {"experiment": "NCI Yeast Anticancer Drug Screen. Data for the wt2 strain (AID 169);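 also: 0% = growth of vehicle-treated yeast cultures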", "settings": "S. cerevisiae wt2 strain growth inhibition, stronger effect = higher value", "summary_of_the_method": "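Growth of compound-treated yeast is measured and expressed as inhibition relative to vehicle-only controls.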"}, "[13]": {"experiment": "NCI Yeast Anticancer Drug Screen. Data for the sgs1 strain (AID 173);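 also: 0% = growth of vehicle-only control cultures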", "settings": "S. cerevisiae sgs1 mutant, stronger effect = higher value", "summary_of_the_method": "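Strain with an altered DNA repair or cell cycle pathway exposed to compound. Growth then measured. Value = inhibition versus vehicle control.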"}, "[14]": {"experiment": "NCI Yeast Anticancer Drug Screen. Data for the mlh1 rad18 strain (AID 175)", "settings": "S. cerevisiae mlh1 rad18 strain growth inhibition, stronger effect = higher value", "summary_of_the_method": "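A repair-deficient yeast strain is exposed to test compound, and growth is scored relative to vehicle-treated controls.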"}, "[15]": {"experiment": "NCI Yeast Anticancer Drug Screen. Data for the rad18 strain (AID 177)", "settings": "S. cerevisiae rad18 mutant growth inhibition, stronger effect = higher value", "summary_of_the_method": "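DNA-repair-defective yeast; compound treatment; growth inhibition scored against vehicle.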"}, "[16]": {"settings": "at 5.0 µM (retest, dose inferred, filed as 0.5)"}, "[17]": {"settings": "at 50.0 µM (retest, dose inferred, filed as 5.0)"}}, "note": "About 79,000 compounds went through this panel and 15% of them were active in at least one assay; those are over-represented in the sample as a whole. A number with no mark means an inactive call. Activity calls are given as the source filed them. Rule as the data show it: active = growth inhibition above about 70%; inactive = the rest."}
{"compound": "c1ccc2cc3n[se]nc3cc2c1", "values": [{"measurement": "growth inhibition", "setting": "[1]; at 1.2 µM", "result": 2, "unit": "%"}, {"measurement": "growth inhibition", "setting": "[1]; at 3.7 µM", "result": 5, "unit": "%"}, {"measurement": "growth inhibition", "setting": "[1]; at 11.0 µM", "result": 17, "unit": "%"}, {"measurement": "growth inhibition", "setting": "[1]; at 33.0 µM", "result": 47, "unit": "%"}, {"measurement": "growth inhibition", "setting": "[1]; at 100.0 µM", "result": "96% (active)"}, {"measurement": "growth inhibition", "setting": "[2]; at 1.2 µM", "result": 5, "unit": "%"}, {"measurement": "growth inhibition", "setting": "[2]; at 3.7 µM", "result": 2, "unit": "%"}, {"measurement": "growth inhibition", "setting": "[2]; at 11.0 µM", "result": 6, "unit": "%"}, {"measurement": "growth inhibition", "setting": "[2]; at 33.0 µM", "result": 13, "unit": "%"}, {"measurement": "growth inhibition", "setting": "[2]; at 100.0 µM", "result": "72% (active)"}, {"measurement": "growth inhibition", "setting": "[3]; at 1.2 µM", "result": 2, "unit": "%"}, {"measurement": "growth inhibition", "setting": "[3]; at 3.7 µM", "result": 13, "unit": "%"}, {"measurement": "growth inhibition", "setting": "[3]; at 11.0 µM", "result": 33, "unit": "%"}, {"measurement": "growth inhibition", "setting": "[3]; at 33.0 µM", "result": 64, "unit": "%"}, {"measurement": "growth inhibition", "setting": "[3]; at 100.0 µM", "result": "86% (active)"}, {"measurement": "growth inhibition", "setting": "[4]; at 1.2 µM", "result": 6, "unit": "%"}, {"measurement": "growth inhibition", "setting": "[4]; at 3.7 µM", "result": 7, "unit": "%"}, {"measurement": "growth inhibition", "setting": "[4]; at 11.0 µM", "result": 5, "unit": "%"}, {"measurement": "growth inhibition", "setting": "[4]; at 33.0 µM", "result": 27, "unit": "%"}, {"measurement": "growth inhibition", "setting": "[4]; at 100.0 µM", "result": "94% (active)"}, {"measurement": "growth inhibition", "setting": "[5]; at 1.2 µM", "result": 3, "unit": "%"}, {"measurement": "growth inhibition", "setting": "[5]; at 3.7 µM", "result": 5, "unit": "%"}, {"measurement": "growth inhibition", "setting": "[5]; [16]", "result": -14, "unit": "%"}, {"measurement": "growth inhibition", "setting": "[5]; at 11.0 µM", "result": 19, "unit": "%"}, {"measurement": "growth inhibition", "setting": "[5]; at 33.0 µM", "result": "79% (active)"}, {"measurement": "growth inhibition", "setting": "[5]; [17]", "result": 55, "unit": "%"}, {"measurement": "growth inhibition", "setting": "[5]; at 50.0 µM", "result": "97.5% (active)"}, {"measurement": "growth inhibition", "setting": "[5]; at 100.0 µM", "result": "96% (active)"}, {"measurement": "growth inhibition", "setting": "[6]; at 1.2 µM", "result": 1, "unit": "%"}, {"measurement": "growth inhibition", "setting": "[6]; at 3.7 µM", "result": 2, "unit": "%"}, {"measurement": "growth inhibition", "setting": "[6]; [16]", "result": -14, "unit": "%"}, {"measurement": "growth inhibition", "setting": "[6]; at 11.0 µM", "result": 8, "unit": "%"}, {"measurement": "growth inhibition", "setting": "[6]; at 33.0 µM", "result": 16, "unit": "%"}, {"measurement": "growth inhibition", "setting": "[6]; [17]", "result": 3, "unit": "%"}, {"measurement": "growth inhibition", "setting": "[6]; at 50.0 µM", "result": 39.4, "unit": "%"}, {"measurement": "growth inhibition", "setting": "[6]; at 100.0 µM", "result": "93% (active)"}, {"measurement": "growth inhibition", "setting": "[7]; at 1.2 µM", "result": 3, "unit": "%"}, {"measurement": "growth inhibition", "setting": "[7]; at 3.7 µM", "result": 4, "unit": "%"}, {"measurement": "growth inhibition", "setting": "[7]; at 11.0 µM", "result": 5, "unit": "%"}, {"measurement": "growth inhibition", "setting": "[7]; at 33.0 µM", "result": 18, "unit": "%"}, {"measurement": "growth inhibition", "setting": "[7]; at 100.0 µM", "result": "98% (active)"}, {"measurement": "growth inhibition", "setting": "[8]; [16]", "result": -15, "unit": "%"}, {"measurement": "growth inhibition", "setting": "[8]; [17]", "result": 44, "unit": "%"}, {"measurement": "growth inhibition", "setting": "[8]; at 50.0 µM", "result": 45.2, "unit": "%"}, {"measurement": "growth inhibition", "setting": "[9]; at 1.2 µM", "result": -5, "unit": "%"}, {"measurement": "growth inhibition", "setting": "[9]; at 3.7 µM", "result": 0, "unit": "%"}, {"measurement": "growth inhibition", "setting": "[9]; at 11.0 µM", "result": 15, "unit": "%"}, {"measurement": "growth inhibition", "setting": "[9]; at 33.0 µM", "result": 14, "unit": "%"}, {"measurement": "growth inhibition", "setting": "[9]; at 100.0 µM", "result": "78% (active)"}, {"measurement": "growth inhibition", "setting": "[10]; [16]", "result": -21, "unit": "%"}, {"measurement": "growth inhibition", "setting": "[10]; [17]", "result": 2, "unit": "%"}, {"measurement": "growth inhibition", "setting": "[10]; at 50.0 µM", "result": -2.35, "unit": "%"}, {"measurement": "growth inhibition", "setting": "[11]; at 1.2 µM", "result": -1, "unit": "%"}, {"measurement": "growth inhibition", "setting": "[11]; at 3.7 µM", "result": 1, "unit": "%"}, {"measurement": "growth inhibition", "setting": "[11]; [16]", "result": 13, "unit": "%"}, {"measurement": "growth inhibition", "setting": "[11]; at 11.0 µM", "result": 4, "unit": "%"}, {"measurement": "growth inhibition", "setting": "[11]; at 33.0 µM", "result": 28, "unit": "%"}, {"measurement": "growth inhibition", "setting": "[11]; [17]", "result": 25, "unit": "%"}, {"measurement": "growth inhibition", "setting": "[11]; at 50.0 µM", "result": 56.8, "unit": "%"}, {"measurement": "growth inhibition", "setting": "[11]; at 100.0 µM", "result": "96% (active)"}, {"measurement": "growth inhibition", "setting": "[12]; at 1.2 µM", "result": 0, "unit": "%"}, {"measurement": "growth inhibition", "setting": "[12]; at 3.7 µM", "result": 1, "unit": "%"}, {"measurement": "growth inhibition", "setting": "[12]; at 11.0 µM", "result": 8, "unit": "%"}, {"measurement": "growth inhibition", "setting": "[12]; at 33.0 µM", "result": 26, "unit": "%"}, {"measurement": "growth inhibition", "setting": "[12]; at 100.0 µM", "result": "95% (active)"}, {"measurement": "growth inhibition", "setting": "[13]; at 1.2 µM", "result": 2, "unit": "%"}, {"measurement": "growth inhibition", "setting": "[13]; at 3.7 µM", "result": 4, "unit": "%"}, {"measurement": "growth inhibition", "setting": "[13]; at 11.0 µM", "result": 12, "unit": "%"}, {"measurement": "growth inhibition", "setting": "[13]; at 33.0 µM", "result": 33, "unit": "%"}, {"measurement": "growth inhibition", "setting": "[13]; at 100.0 µM", "result": "91% (active)"}, {"measurement": "growth inhibition", "setting": "[14]; [16]", "result": -11, "unit": "%"}, {"measurement": "growth inhibition", "setting": "[14]; [17]", "result": 24, "unit": "%"}, {"measurement": "growth inhibition", "setting": "[14]; at 50.0 µM", "result": "76.2% (active)"}, {"measurement": "growth inhibition", "setting": "[15]; at 1.2 µM", "result": 4, "unit": "%"}, {"measurement": "growth inhibition", "setting": "[15]; at 3.7 µM", "result": 13, "unit": "%"}, {"measurement": "growth inhibition", "setting": "[15]; at 11.0 µM", "result": 4, "unit": "%"}, {"measurement": "growth inhibition", "setting": "[15]; at 33.0 µM", "result": 68, "unit": "%"}, {"measurement": "growth inhibition", "setting": "[15]; at 100.0 µM", "result": "96% (active)"}]}
